Records with an inconclusive call do not appear. Calls of active or inactive are those of the source. Calls follow the shape of the dose curve; as a rule, active = well fitted cell-killing curve with a large enough effect; inconclusive = small, poorly fitted or top-dose-only effect; inactive = no such curve, though single readings can be large or run the other way. Non-standard residues stand in square brackets, D forms with d. Residues, ends and D or L forms follow the SMILES beside them. *: point of attachment. Nva = CCC[C@H](N)C(=O)O; Cbz = O=C(OCc1ccccc1)*
Potency is read from the fitted curve at half-maximal effect.

The experiment can be described thus: qHTS of pediatric cancer cell lines to identify multiple opportunities for drug repurposing: Confirmatory screen for U-2 OS cells (AID 1347122). Also: nearly all actives have a fitted effect of over 65% in size. The settings on record: U-2 OS osteosarcoma cell viability; series mostly up to 45.9 µM. An excerpt: Drug repurposing or repositioning has been offered as a strategy for drug development in oncology programs. This approach has special potential for childhood cancers and other rare or orphan diseases, where the expected return on new drug development has been a disincentive to pharmaceuticals.
In this project we exploit the poly-pharmacology of drugs to discover new indications via phenotypic screening of a panel of 19 well-characterized cell lines derived from solid tumors seen in children and adolescents. The goal is to identify approved drugs with previously unrecognized anticancer properties that has the potential to reveal new mechanisms and biological processes involved in carcinogenesis or drug resistance. We employed a titration-based paradigm (quantitative high-throughput screening or qHTS), where all compounds were tested at multiple concentrations for their effect on cell viability. Concentration-response curves (CRCs) were derived directly from the primary screen, and both potency and efficacy values were used to identify compounds with robust bioactivity profiles. We screened the NIH Chemical Genomics Center (NCGC) Pharmaceutical Collection (NPC) and Mechanism Interrogation Plate (MIPE) small molecule collections of approved and investigational compounds against these cell lines; and measured metabolically active cells after 48 hours of compound treatment as a proxy for cell viability.
Assay Submitter: Nathalia J. Martinez, National Center for Advancing Translational Sciences, National Institutes of Health, Rockville, MD, USA; email: natalia.martinez@nih.gov
[1] Shen, M et al. Quantitative high-throughput phenotypic screening of pediatric cancer cell lines identifies multiple opportunities for drug repurposing. Oncotarget 2017 Dec 19;9(4):4758-4772. PMID 29435139.
The cells were obtained from University of North Carolina (UNC), Pediatric Preclinical Testing Program (PPT), and Coriell Institute (CI).
qHTS cell viability assay:
Cells were assayed in growth media at a density of 500-1,000 cells/well. Five microliters of cells were dispensed into 1,536-well, white, solid-bottom, TC-treated plates (Greiner Bio One) using a multidrop dispenser and incubated at 37 degrees C, 5% CO2, under a humidified atmosphere for 5 hours. Twenty-three nanoliters of compounds and controls (neutral control DMSO or positive control bortezomib at final concentration of 2.3 µM) were subsequently transferred by Kalypsys pintool. For primary screens, the MIPE collection was tested at 11-point dilutions (final concentrations range from 0.78 nM to 46 µM) and the NPC collection at 8-point dilutions (final concentrations range from 0.59 nM to 46 µM). Compounds tested in follow-up screens were assayed at 11-point dilutions. Cells were incubated for 48 hours, followed by addition of 3 µL of CellTiter-Glo (Promega). After a 15 min incubation at room temperature, samples were analyzed for luminescence intensity using a ViewLux High-throughput CCD imager equipped with clear filters.
A general note: Quantitative high-throughput screening tests each substance at several concentrations.
For the compound `Nc1ncn([C@@H]2O[C@H](CO)[C@@H](O)[C@@H]2O)c(=O)n1`, the Potency is 8.27 µM (active).

With `CC(C)N1[N]C(=C2C=c3cc(O)ccc3=N2)c2c(N)ncnc21`, the Potency was 2.33 µM (active).

Take `CC(C(C)N1CC(=O)NC(=O)C1)N1CC(=O)NC(=O)C1` (stereo not given): the Potency result is “inactive”.

As for `CNC(=O)c1cccc(-c2ccc3c(N4CCOC[C@H]4C)nc(N4CCOC[C@H]4C)nc3n2)c1`, the Potency is 0.261 µM (active).

For `C[C@@H](Oc1ccc2[nH]nc(C=Cc3cnn(CCO)c3)c2c1)c1c(Cl)cncc1Cl`, the Potency was 2.08 µM (active).

Turning to `Oc1ccc(-c2ccc(-c3cc(Nc4cccc(CNC5CC5)c4)n[nH]3)cc2)c(O)c1`, the Potency was 5.22 µM (active).

On to `O=C(C=CC#Cc1cccc(NS(=O)(=O)c2ccccc2)c1)NO`, for which the Potency is 0.928 µM (active).

Turning to `CC(=O)NCC(=O)N1[C@H]2CC[C@H]1c1cc(Nc3ncc(C(F)(F)F)c(NC4CCC4)n3)ccc12`, the Potency was 1.85 µM (active).

In the case of `CN[C@@H]1C[C@H]2O[C@@](C)([C@H]1OC)n1c3ccccc3c3c4c(c5c6ccccc6n2c5c31)C(=O)N[C@H]4O`, the Potency was 0.369 µM (active).

Turning to `NC(=O)Nc1cc(-c2ccc(CN3CCOCC3)cc2)sc1C(N)=O`, the Potency was 11.7 µM (active).

For the compound `O=C1NC(=O)C(=Cc2ccc3nccc(-c4ccncc4)c3c2)S1`, the Potency was 2.61 µM (active).

In the case of `C=CCNC1=C2C[C@@H](C)C[C@H](OC)[C@@H](O)[C@@H](C)C=C(C)[C@H](OC(N)=O)[C@@H](OC)C=CC=C(C)C(=O)NC(=CC1=O)C2=O`, the Potency was 0.414 µM (active).

As for `CC1(C)O[C@@H]2C[C@H]3[C@@H]4CCC5=CC(=O)C=C[C@]5(C)[C@@H]4[C@@H](O)C[C@]3(C)[C@]2(C(=O)CO)O1`, the Potency entry was “inactive”.

As for `Cc1cnc(Nc2ccc(CN3CCOCC3)cc2)nc1Nc1cccc(S(=O)(=O)NC(C)(C)C)c1`, the Potency was 4.65 µM (active).

`COC(=O)C1C2CC3c4[nH]c5cc(OC)ccc5c4CCN3CC2CC(OC(=O)c2cc(OC)c(OC)c(OC)c2)C1OC` (stereo not given): the Potency is 20.8 µM (active).

As for `CC(=O)[C@]1(O)Cc2c(O)c3c(c(O)c2[C@@H](O[C@H]2C[C@H](N)[C@@H](O)[C@H](C)O2)C1)C(=O)c1ccccc1C3=O`, the Potency is 1.31 µM (active).

For `COc1cccc2c1C(=O)c1c(O)c3c(c(O)c1C2=O)C[C@@](O)(C(C)=O)C[C@H]3O[C@H]1C[C@H](N)[C@H](O)[C@H](C)O1`, the Potency was 7.37 µM (active).

`CC(=O)SCC(Cc1ccccc1)C(=O)NCC(=O)OCc1ccccc1` (stereo not given): the Potency entry was “inactive”.

With `C=Cc1c(C)c2cc3nc(cc4[nH]c(cc5nc(cc1[nH]2)C(C)=C5CCC(=O)O)c(CCC(=O)OC)c4C)[C@@]1(C)C3=CC=C(C(=O)OC)[C@H]1C(=O)OC`, the Potency result is “inactive”.

Turning to `CNC(=O)Nc1ccc(-c2nc(N3CC4CCC(C3)O4)c3cnn(C4CCC5(CC4)OCCO5)c3n2)cc1`, the Potency was 0.522 µM (active).

Consider `CCS(=O)(=O)Nc1ccc2[nH]c(O)c(C(=Nc3ccc(CN4CCCCC4)cc3)c3ccccc3)c2c1`, for which the Potency was 0.522 µM (active).

On to `CC(C)(N)c1ccc(-c2nc3ccccc3nc2-c2ccccc2)cc1`, for which the Potency entry was “inactive”.

For the compound `COc1cc(OC)c(C=CS(=O)(=O)Cc2ccc(OC)c(NCC(=O)O)c2)c(OC)c1`, the Potency is 0.293 µM (active).

As to `O=C1NC(=O)[C@@H](c2cn3c4c(cccc24)CCC3)[C@H]1c1c[nH]c2ccccc12`, the Potency was 1.17 µM (active).

For `CN[C@H]1[C@@H](O)[C@@H]2O[C@@H]3O[C@H](C)CC(=O)[C@]3(O)O[C@@H]2[C@@H](NC)[C@H]1O`, the Potency result is “inactive”.

Turning to `CS(=O)(=O)N1CCc2c(-c3cnc(N)nc3)nc(N3CCOCC3)nc21`, the Potency is 1.85 µM (active).

As for `COC(=O)[C@@H]1[C@H]2C[C@@H]3c4[nH]c5ccccc5c4CCN3C[C@@H]2CC[C@@H]1O`, the Potency result is “inactive”.

In the case of `Cc1ccc([N+](=O)[O-])cc1S(=O)(=O)N(C)N=Cc1cnc2ccc(Br)cn12`, the Potency is 7.37 µM (active).

Regarding `COc1cc([C@@H]2c3cc4c(cc3[C@H](O)[C@H]3COC(=O)[C@@H]23)OCO4)cc(OC)c1OC`, the Potency is 1.85 µM (active).

Take `O=C(NCc1ccccc1)[C@H](Cc1ccccc1)NC(=O)[C@@H]1O[C@@H]1C(=O)NCCc1ccc(O)cc1`: the Potency result was “inactive”.

Turning to `Nc1nc2c(c(=O)[nH]1)N(C=O)[C@H](CNc1ccc(C(=O)N[C@@H](CCC(=O)O)C(=O)O)cc1)CN2`, the Potency result was “inactive”.

With `O=C(C=CC=Cc1ccc2c(c1)OCO2)N1CCCCC1`, the Potency result is “inactive”.

`N#CNC(=NCCCCCCOc1ccc(Cl)cc1)Nc1ccncc1`: the Potency was 0.293 µM (active).

With `O=S(=O)(O)CCSSCCS(=O)(=O)O`, the Potency result was “inactive”.

With `CC[C@]12C=CCN3CC[C@@]4(c5cc([C@@]6(C(=O)OC)C[C@H]7C[C@@H](C(C)(F)F)CN(Cc8c6[nH]c6ccccc86)C7)c(OC)cc5N(C)[C@H]4[C@@](O)(C(=O)OC)[C@H]1OC(C)=O)[C@@H]32`, the Potency entry is “inactive”.

As to `COc1cc([C@@H]2c3cc4c(cc3[C@@H](O[C@@H]3O[C@@H]5CO[C@@H](c6cccs6)O[C@@H]5[C@H](O)[C@@H]3O)[C@H]3COC(=O)[C@H]23)OCO4)cc(OC)c1O`, the Potency is 2.33 µM (active).

On to `CCC[C@@H](C=O)NC(=O)[C@H](CC(C)C)NC(=O)[C@H](CC(C)C)NC(=O)OCc1ccccc1` (Cbz-Leu-Leu-[Nva]-aldehyde), for which the Potency is 2.61 µM (active).

On to `COc1ccc(C[C@@H](C)[C@@H](C)Cc2ccc(OC)c(OC)c2)cc1OC`, for which the Potency entry was “inactive”.

Regarding `CCOC(=O)C1=C(C)NC(=S)NC1c1cccc(O)c1` (stereo not given), the Potency was 20.8 µM (active).

Regarding `CC(C=CC(=O)NO)=C[C@@H](C)C(=O)c1ccc(N(C)C)cc1`, the Potency was 0.657 µM (active).

Values taken from PubChem BioAssay (NCATS).
